Results filed as inconclusive are left out. A call without a number means that no potency is given here. The source made the active and inactive calls. The call rests on the fitted dose curve; in most records, active means well fitted activation curve with a large enough effect; inconclusive means small, poorly fitted or top-dose-only effect; inactive means no such curve, though single readings can be large or run the other way.
test: qHTS Assay for Identifying a Potential Treatment of Ataxia-Telangiectasia: Secondary assay (no NCS) hit validation; conditions: A-T patient fibroblasts, AlphaLISA, no DNA damage added, 90 min; series mostly up to 76.9 µM;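 further: phosphorylated KAP1 signal as a proxy for ATM-like kinase activity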
Procedure, shortened: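 Without NCS-induced DNA breaks, ATM-like activity scored as phospho-KAP1 AlphaLISA signal (pKAP1/total KAP1 bead pair) in ATM-null F2112 fibroblasts; compound series up to 76.7 uM final, 37C incubation, lysates read on AlphaScreen protocol.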
Potency means the concentration at half of the fitted maximal effect.

Row | SMILES | Potency
1 | CC(C)Nc1nc(Oc2ccc(=O)n(-c3ccccc3)n2)nc(N(C)C)n1 | inactive
2 | COc1cccc(C2C(C(N)=O)=C(C)Nc3nc(CCCO)nn32)c1 (centres undefined) | inactive
3 | Cc1ccc(NC(=O)Nc2cccnc2)cc1NC(=O)Nc1cccnc1 | inactive
4 | CC(C)(C)C1CCC2(CC1)SCC(=O)N2c1ccccc1 (centres undefined) | inactive
5 | C=CS(=O)(=O)c1sc(Cl)c(N2CCOCC2)c1[N+](=O)[O-] | inactive
6 | C=C(C)n1c(=O)n(Cc2ccccc2C)c2ccccc21 | inactive
7 | COc1ccc(CCNC2=NCCS2)cc1OC | inactive
8 | COc1ccc2c(c1)c(N=NC(N)=S)c(O)n2CC(=O)c1ccccc1 | inactive
9 | CCOC(=O)c1[nH]c(COC(=O)c2ccccc2NC(=O)c2ccco2)c(C(=O)OCC)c1C | inactive
10 | CC(C)NC(=O)c1ccc(COc2ccc(C(C)(C)C)cc2)o1 | inactive
11 | CCOc1cccc(-c2nnc(SCC(=O)Nc3cc(C)ccc3OC)n2N)c1 | inactive
12 | COc1cc(/C=C2\SC(=S)N(C(C(=O)O)c3ccccc3)C2=O)ccc1O (centres undefined) | inactive
13 | CC(O)[C@H]1CNC(=O)C(=O)N1CC1(c2ccccc2)CC1 (some centres undefined) | inactive
14 | CC(Oc1ccccc1)C(=O)Nc1cccc(NC(=O)c2ccco2)c1 (centres undefined) | inactive
15 | CCOC(=O)C1=C(C)N(c2ccc(OC)cc2)C(=O)/C1=C\c1ccc(O)c(OCC)c1 | inactive
16 | N#CCN1C(=O)C(=O)N(Cc2cccc(Cl)c2)C1=O | inactive
17 | CC(=O)Nc1ccc(NC(=O)CSc2nnnn2-c2ccc(F)cc2)cc1 | inactive

Row | SMILES | Potency
18 | COc1ccc(C(=O)CSc2nc3ncccc3[nH]2)cc1OC | inactive
19 | COc1ccccc1-n1c(SCC(N)=O)nc2sc3c(c2c1=O)CCC3 | inactive
20 | CCN(c1ccccc1)S(=O)(=O)c1ccc(Cl)c(C(=O)N(CC2CCCO2)C2CCS(=O)(=O)C2)c1 (centres undefined) | 14.6 µM (active)
21 | C(=N\Nc1ccccn1)/c1c[nH]c2ccccc12 | inactive
22 | COc1ccccc1S(=O)(=O)Nc1ccc(-c2nnc3n2CCCCC3)cc1 | inactive
23 | CC(C)(C=O)C1=CC(=O)c2ccccc2C1=O | 51.9 µM (active)
24 | COc1ccc(CNC(=O)CN2C(=O)CSc3ccc(S(=O)(=O)N4CCOCC4)cc32)c(OC)c1 | inactive
25 | Nc1ccc2ncccc2c1 | inactive
26 | CCC(=O)c1ccc2c(c1)OCCO2 | inactive
27 | CCN1CCN(CC(=O)Nc2ccc(C(C)=O)cc2)CC1 | 26 µM (active)
28 | O=C(Nc1cc(S(=O)(=O)N2CCOCC2)ccc1Cl)c1cc(=O)c2ccccc2o1 | inactive
29 | CC(C)CNS(=O)(=O)c1cc(C(=O)O)c(Cl)cc1Cl | inactive
30 | COc1ccc(Cl)cc1NC(=O)C[n+]1cccc(C)c1 | inactive
31 | Cc1cccc(NC(=O)/C(C#N)=C/c2ccc(F)cc2)n1 | 1.84 µM (active)
32 | COC(=O)Cn1ccc2cc(S(=O)(=O)N3CCCCC3)ccc21 | inactive
33 | CCC12CN(C(=O)c3ccc([N+](=O)[O-])cc3)CC(CC)(CN(C(=O)c3ccc([N+](=O)[O-])cc3)C1)C2=O | 0.207 µM (active)
34 | Cc1ccc(C(=O)Nc2sc3c(c2C(=O)O)CCCCC3)o1 | 0.232 µM (active)

From PubChem BioAssay AID493201 (National Center for Advancing Translational Sciences (NCATS), 2011)
